Results published in paper PMC4336329 (PLoS ONE, 2015).
The whole screen tested about 310,000 compounds, of which about 14,000 (4.5%) showed an effect of 50% or more. The effect is printed as a negative number. Only a selection was taken, and strong results are over-represented in it overall.

These compounds were tested against human ether-à-go-go-related gene (hERG) potassium channel (human, UniProt Q12809) (assay: primary screen, population patch clamp on CHO cells stably expressing hERG; higher = less effect of the substance).
Chain of human ether-à-go-go-related gene (hERG) potassium channel (Q12809 whole entry, looked up): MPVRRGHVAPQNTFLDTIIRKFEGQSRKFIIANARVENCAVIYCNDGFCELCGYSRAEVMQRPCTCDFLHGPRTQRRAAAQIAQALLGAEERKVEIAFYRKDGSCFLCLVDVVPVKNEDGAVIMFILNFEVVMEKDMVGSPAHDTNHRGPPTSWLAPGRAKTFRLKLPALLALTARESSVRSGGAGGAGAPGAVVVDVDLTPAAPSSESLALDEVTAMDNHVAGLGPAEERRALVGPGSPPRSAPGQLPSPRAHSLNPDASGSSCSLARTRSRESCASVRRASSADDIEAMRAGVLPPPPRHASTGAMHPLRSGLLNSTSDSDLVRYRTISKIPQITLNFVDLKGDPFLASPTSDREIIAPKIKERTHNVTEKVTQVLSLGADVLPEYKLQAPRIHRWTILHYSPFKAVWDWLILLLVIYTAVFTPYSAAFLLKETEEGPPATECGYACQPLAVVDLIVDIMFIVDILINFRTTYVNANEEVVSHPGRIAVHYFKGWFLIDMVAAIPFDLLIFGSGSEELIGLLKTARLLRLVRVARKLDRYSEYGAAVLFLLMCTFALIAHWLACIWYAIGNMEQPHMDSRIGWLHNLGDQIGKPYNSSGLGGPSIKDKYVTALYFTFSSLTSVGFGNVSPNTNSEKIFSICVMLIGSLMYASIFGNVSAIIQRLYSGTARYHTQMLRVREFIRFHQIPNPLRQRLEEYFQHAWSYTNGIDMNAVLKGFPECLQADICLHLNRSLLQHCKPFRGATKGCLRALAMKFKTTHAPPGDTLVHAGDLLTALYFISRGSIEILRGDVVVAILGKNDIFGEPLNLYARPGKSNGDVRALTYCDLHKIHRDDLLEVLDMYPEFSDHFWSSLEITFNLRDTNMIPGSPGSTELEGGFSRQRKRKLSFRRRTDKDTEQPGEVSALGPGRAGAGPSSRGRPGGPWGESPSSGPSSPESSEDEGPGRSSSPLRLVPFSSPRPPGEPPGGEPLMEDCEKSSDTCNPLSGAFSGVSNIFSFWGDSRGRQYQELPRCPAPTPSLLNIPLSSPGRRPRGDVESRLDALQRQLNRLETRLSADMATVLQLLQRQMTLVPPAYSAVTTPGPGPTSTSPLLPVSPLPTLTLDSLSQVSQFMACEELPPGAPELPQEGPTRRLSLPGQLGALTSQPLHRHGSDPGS
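Also: peak tail current of the secondary pulse compared with the same well before compound.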

Row | SMILES | hERG current change (%, negative = inhibition) at 10uM [%]
1 | CCOC(=O)c1cnc2c(CC)cccc2c1NCCCN1CCOCC1 | -35.6
2 | N#Cc1ccc(-c2cn(-c3ccccc3)c3[n+]2CCCS3)cc1.[Br-] | 16.3
3 | O=C(NC1CCN(Cc2ccccc2)CC1)c1cncc(Br)c1 | -64.1
4 | O=C(Cn1cc(C(=O)c2ccccc2F)c2ccccc21)NC1CC1 | -4.44
5 | Cc1cccc(-c2nsc(SCC(=O)Nc3cc(C)on3)n2)c1 | 16.1
6 | Cc1[nH]c2ccccc2c1/C=N/NC(=O)c1ccc(N)cc1 | 11.2
7 | O=[N+]([O-])c1ccccc1S(=O)(=O)N(CC(O)CN1CCCCC1)c1ccccc1 (stereo not shown) | -29.9
8 | Cc1ccc2c(c1)C(O)(CC(=O)c1ccc(C)s1)C(=O)N2 (stereo not shown) | 21.4
9 | COc1ccc(CC(=O)OC2CCCN(C)C2)cc1.Cl (stereo not shown) | 19.3
10 | CCOC(=O)c1c(C)[nH]c(C(=O)COC(=O)/C=C/c2ccc(O)c(OC)c2)c1C | 2.87
11 | Cc1ccc(OCC(=O)NNC(=O)c2ccc(-n3cncn3)c([N+](=O)[O-])c2)cc1 | -2.51
12 | OC1COC(OCC2OC(OCc3ccccc3)C(O)C(O)C2O)C(O)C1O (stereo not shown) | -11.1
13 | CCN(CCO)Cc1cn[nH]c1-c1ccc(C)c(C)c1 | 9.28
14 | C=CCN1C(=O)C(Cc2ccc(OC)cc2)S/C1=N\N=C\c1cccs1 (stereo not shown) | 13.1
15 | Cc1ccc(CN2CCc3c(OCC(=O)Nc4cc(C)ccc4C)cccc3C2=O)cc1 | 4.23
16 | Cc1cc(OCc2cc(C(=O)N(C)Cc3nonc3C)no2)cc(C)c1Cl | 11.8
17 | Cc1ccc(S(=O)(=O)N2CCN(S(=O)(=O)N3CCCCC3)CC2)c(C)c1 | -6.97
18 | COc1cc(/C=C2\C(=N)N3N=C(S(C)(=O)=O)SC3=NC2=O)ccc1OS(=O)(=O)c1ccc(C)cc1 | 6.9
19 | Cc1ccc2[nH]c(=O)c(CN(CCCN(C)C)C(=O)Nc3cccc(Cl)c3)cc2c1 | -53.6
20 | CCc1ccc(Nc2n[n+](-c3ccccc3)c(-c3ccc(OCc4ccccc4)cc3)s2)cc1.[Cl-] | -45.2
21 | Cc1ccc(NC(=O)C(=O)NCC2CCN(C(=O)c3cccc([N+](=O)[O-])c3)CC2)cc1 | -16.5
22 | O=C(NCCc1ccccc1)C1CCN(S(=O)(=O)N2CCCCC2)CC1 | 2.19

Row | SMILES | hERG current change (%, negative = inhibition) at 10uM [%]
23 | CCC(C)NCC(=O)Nc1cc(S(=O)(=O)N(CC)c2ccccc2)ccc1Cl (stereo not shown) | -78.8
24 | COc1ccc(OC)c(NC(=O)Cn2cnc3c(cnn3-c3ccccc3)c2=O)c1 | -12.8
25 | CCCOc1ccc(/C=c2\sc3ncnn3c2=O)cc1 | 6.61
26 | Cc1ccc(OCc2cc(C(=O)N3CCC(C(O)C(C)C)CC3)no2)cc1C (stereo not shown) | -23.1
27 | O=C(Nc1ccc(Cl)cn1)c1cccc(S(=O)(=O)N2CCCC2)c1 | -50.9
28 | O=C(Cc1ccc(Cl)cc1)N/N=C/c1ccncc1 | -27.3
29 | COc1ccc(OC)c(C(c2nnnn2Cc2ccccc2)N2CCN(C3CCCCC3)CC2)c1.Cl (stereo not shown) | -53.9
30 | Cc1ccc(OCc2cc(C(=O)N(C)CC3CCOCC3)no2)cc1C | -13.1
31 | COc1cccc(OCc2cc(C(=O)N3CCN(C(C)=O)CC3)no2)c1 | -1.97
32 | O=C(Cc1ccc([N+](=O)[O-])cc1)OCc1ccc([N+](=O)[O-])cc1 | 19.2
33 | O=C(CSc1nnc(-c2ccc(O)cc2)n1Cc1ccco1)c1cccs1 | -14.9
34 | O=C(CN1CCCC1)Nc1cc(C(F)(F)F)ccc1Cl | 2.22
35 | O=C(CCCCCCN1C(=O)c2ccccc2C1=O)N1CCC(c2ccccc2)C1 (stereo not shown) | -39.7
36 | CSc1ccc(Cl)c(C(=O)N(C)CC(=O)Nc2ccc(N3CCOCC3)cc2)c1 | -0.854
37 | Cc1cccc(C(=O)N/C(=C\c2ccco2)C(=O)N2CCCC2)c1 | -18.6
38 | Cc1c(C(=O)OCC(=O)N(C)CC(=O)Nc2ccc(F)cc2)oc2ccccc12 | 14.3
39 | Cc1sc(NC(=O)c2ccco2)c(C(c2cccnc2)N2CCN(C)CC2)c1C (stereo not shown) | -32.7
40 | FC(F)Oc1ccc(-c2c[n+]3c(n2-c2ccccc2)CCCCC3)cc1 | -70.3
41 | CC(C)Cn1c(N)c(C(=O)CSc2ncccn2)c(=O)n(C)c1=O | 6.81
42 | CCc1sc(C(C2C(=O)CC(C)(C)CC2=O)C2C(=O)CC(C)(C)CC2=O)cc1[N+](=O)[O-] | -5.07
43 | O=C(c1ccc(Br)o1)N1CCN(Cc2ccccc2Cl)CC1 | -12.6
44 | O=c1[nH]c(CN2CCN(S(=O)(=O)/C=C/c3ccccc3)CC2)nc2cc(Cl)ccc12 | -65.8

Row | SMILES | hERG current change (%, negative = inhibition) at 10uM [%]
45 | Cc1cc(-c2nn(-c3ccccc3F)cc2CNCCc2cnccn2)c(C)s1 | -52.3
46 | O=C1N(Cc2cccc(Cl)c2)C[C@@H]2C[C@@H](c3cccc4cccnc34)N3CCC[C@@]123 | -78
47 | O=C(CCC(=O)N1CCOc2ccccc21)NCCCN1CCCCC1 | 7
48 | c1nc(NC2CCCCC2)c2[nH]cnc2n1 | -3.86
49 | COc1ccc(N2CCN(C(=O)c3ccc(CNS(=O)(=O)c4ccc(C)cc4)cc3)CC2)cc1 | 13.9
50 | O=C(NCc1ccccc1)C1CCN(S(=O)(=O)c2ccc(Cl)cc2)CC1 | 3.16
51 | O=C(NCCCN1CCOCC1)C(=O)N/N=C/c1ccccc1 | -20.2
52 | Cc1ccc(NC(=O)N2CCN(Cc3ccc4c(c3)OCO4)CC2)cc1 | -33.8
53 | COc1ccc(CN2CCN(Cc3c[nH]c4ccccc34)CC2)cc1.O=C(O)C(=O)O | -67.5
54 | CC(=O)N(CN1C(=O)C2CC=CCC2C1=O)c1cccc(Cl)c1 (stereo not shown) | -5.31
55 | O=C(NCCCN1CCOCC1)c1sc2ccccc2c1Cl | -9.81
56 | Cc1ccccc1OCCC(=O)N(CC(C)C)c1c(N)n(Cc2ccccc2)c(=O)[nH]c1=O | -64.4
57 | O=C(COC(=O)C1=COCCO1)Nc1ccc(F)c(F)c1 | -1.21
58 | COc1cc(/C=N/NC(=O)c2ccccn2)ccc1OC(=O)c1ccc(Br)cc1 | 1.06
59 | Cc1ccc(Cn2nc(C)c(NC(=O)CSc3nc4c(c(C(F)(F)F)n3)CCc3ccccc3-4)c2C)cc1 | 13.1
60 | CCOC(=O)C1CCN(C(=O)CSc2ccccc2)CC1 | -20.3
61 | O=C(C[n+]1cc(-c2ccc(F)cc2)n2c1CCC2)Nc1nc(-c2ccc(F)cc2)cs1.[Cl-] | -76.7
62 | COc1ccc(N2C(=O)C(CN3CCCCC3)C2c2ccccc2)cc1 (stereo not shown) | -12
63 | COc1cccc(CN2CCCC(C(=O)N3CCCCC3)C2)c1OC.O=C(O)C(=O)O (stereo not shown) | -26.3
64 | Cc1noc(C)c1CSc1nnc2ccc3ccccc3n12 | -25.1
65 | O=C(CCCOc1ccc(Cl)cc1)Nc1nncs1 | -28.9
66 | Cc1ccc(-c2nnc(SCC(N)=O)nc2-c2ccc(C)cc2)cc1 | -24.2

Row | SMILES | hERG current change (%, negative = inhibition) at 10uM [%]
67 | CCOc1ccc(Cn2nnc(C(=O)NCc3ccc(OC)cc3)c2N)cc1 | 6.41
68 | COc1cc(CN2CCN(C(=O)CC(C)C)CC2)c([N+](=O)[O-])cc1OC | 8.77
69 | Cn1c(=O)[nH]c(=O)c2c1nc(SCCN1CCCCC1)n2Cc1ccccc1 | -78.9
70 | CC(Oc1ccc(F)cc1)C(=O)NN (stereo not shown) | 18.6
71 | COCCN(Cc1cccs1)S(=O)(=O)c1ccc(-c2ccc(=O)[nH]n2)s1 | -46.8
72 | O=C(C(=O)N1CCCc2ccccc21)c1c[nH]c2ccccc12 | 4.5
73 | Nn1c(SCC(=O)Nc2ccccc2F)nnc1-c1cccs1 | -65.7
74 | CCOc1ccc(N(CC(=O)Nc2cccc(Br)c2)S(C)(=O)=O)cc1 | -1.12
75 | Cc1nn2cc(-c3ccc(Cl)cc3)cnc2c1Br | 10.3
76 | OC(C#CCN1CCCC1)(c1ccccc1)c1ccccc1 | -28.8
77 | O=C(NCCCn1ccnc1)c1ccc(Cl)s1 | 5.72
78 | CCOc1cc(CNC(C)(C)CO)cc(Br)c1OCc1ccc(Cl)cc1Cl | -12.1
79 | CC(C)c1cccc(C(C)C)c1NC(=O)CN1C(=O)NC2(CCCC2)C1=O | 14.8
80 | Clc1ccc2c(NCc3ccccc3)ccnc2c1 | -45.5
81 | C#Cc1ccc([C@@H]2C=C(C(=O)N3CCOCC3)O[C@H](OCCCCO)C2)cc1 | 17.3
82 | O=c1c(-c2nnc(SCc3ccc(Cl)cc3Cl)o2)cccn1Cc1ccccc1 | -62.5
83 | COc1cccc(NC(=O)CN(C)CC(=O)c2c(N)n(Cc3ccccc3)c(=O)n(C)c2=O)c1 | -8.12
84 | COc1ccc(C(=O)N2CCN(c3ccc(NC(=O)Cc4ccccc4)cc3)CC2)cc1 | -31.8
85 | Cc1ccc(/C=N/NC(=O)CSc2nc3ccccc3n2Cc2ccc(Cl)cc2)o1 | -16.2
